Source: PubChem BioAssay (National Center for Advancing Translational Sciences (NCATS))
Sampled rows, rich in hits. Any-hit rate of the full collection: about 17%.
TGFb inhibitor: TGF-b pathway inhibition; HepG2 CAGA-GFP TGF-b/SMAD3 reporter, GFP fluorescence, 18 h; TGF-beta stimulated, 500 pg/mL final; Potency, µM (top dose mostly 46.1 µM), without a hit: at the top dose activity, negative = inhibition, most hits filed as inhibitors; 1.2% of 410,000 active; AID 588855; also: % is scaled to controls: 0 for no effect and ±100 for the full control effect; nearly all actives have a fitted effect of over 65% in size
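Inhibition was scored as loss of TGF-beta-induced (500 pg/mL final, 18 hours, 37 degrees C) GFP in HEPG2 cells carrying a CAGA-GFP reporter, in DMEM with 1% FBS. Well GFP was summed per cell; Activity was normalised to unstimulated and stimulated DMSO wells, then concentration-response fitting.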
TDP1 cell CPT: DT40-hTDP1 cell growth loss with CPT | chicken DT40 Tdp1-/-;hTDP1 cells + 20 nM CPT, ATP luminescence, 48 h | Potency, µM (titrated, usually from 46.2 µM), for the others: at the top dose activity change, negative = growth inhibition, actives largely listed as inhibitors | 12% of 420,000 active; also: % is scaled to controls: 0 for no effect and ±100 for the full control effect; nearly all actives have a fitted effect of over 55% in size
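Chicken DT40 Tdp1-/- cells stably complemented with human TDP1 were seeded at 400 cells/well in medium containing 20 nM camptothecin, exposed to pin-transferred compounds, and grown at 37 °C for at least 48 hr. Viability was read as ATP luminescence.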
ATXN2 expr inh: reduces ATXN2 reporter expression in HEK-293 cells. Potency, µM (series often up to 57 µM), inactives show at the top dose activity change, negative = inhibition, usual class: inhibitors. 0.72% of 360,000 active. HEK-293 ATXN2-luciferase reporter, luminescence, 24 h; also: % is scaled to controls: 0 for no effect and ±100 for the full control effect; nearly all actives have a fitted effect of over 55% in size
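qHTS (up to 57 uM final) was run with 24 h compound exposure of reporter cells at 37 °C. Each well was multiplexed: SteadyGlo luminescence measured ATXN2-luciferase expression after a fluorogenic Gly-Phe-AFC viability readout (25 uM final).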
ATXN viability: cell viability loss in ATXN counter-screen | Potency, µM (highest dose often 56.7 µM), usual class: cytotoxic | 0.49% of 400,000 active | S2 cells (HEK-293 line with an ATXN2-luciferase reporter) viability, CellTiter-Fluor protease fluorescence, 24 h; also: nearly all actives have a fitted effect of over 40% in size
HepG2 tox: HepG2 cytotoxicity, counter-screen for TGF-b inhibitors; HepG2 CAGA-GFP viability, ATP luminescence, 18 h; Potency, µM (top dose mostly 46.1 µM), for inactives: top-dose activity change, negative = cytotoxicity, usual class: cytotoxic; 0.76% of 410,000 active
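HepG2 CAGA-GFP cells (1000/well, DMEM with 1% FBS) received compound, then TGF-beta at 500 pg/mL final, and were incubated 18 hours at 37 degrees C. Viability was read by CellTiter-Glo luminescence. Media-only wells were set as complete cell-killing and DMSO as no toxicity.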
TDP1 cell noCPT: qHTS for Inhibitors of human tyrosyl-DNA phosphodiesterase 1 (TDP1): qHTS in cells in absence of CPT. DT40 Tdp1-/- hTDP1 cells, no CPT, ATP luminescence, 48 h. Potency, µM (series often up to 46.2 µM), for inactives: at the highest dose activity change, negative = growth inhibition, actives largely listed as inhibitors. 15% of 420,000 active; also: % is scaled to controls: 0 for no effect and ±100 for the full control effect; nearly all actives have a fitted effect of over 55% in size
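Stably hTDP1-transfected Tdp1-null chicken DT40 cells were treated with library compounds minus camptothecin and grown for at least 48 hr at 37 °C, after which cellular ATP was quantified by luminescence.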
The depositor's hits bear a star; i = inactive; ? = inconclusive; / = no result shown. Calls follow the shape of the dose curve; as a rule, active = well fitted curve in the direction sought with a large enough effect; inconclusive = small, poorly fitted or top-dose-only effect, or another doubt; inactive = no such curve, though single readings can be large; an effect the other way counts as inactive or inconclusive. Potency is read from the fitted curve at half-maximal effect.

SMILES	TGFb inhibitor	TDP1 cell CPT	ATXN2 expr inh	ATXN viability	HepG2 tox	TDP1 cell noCPT
Cc1c(Br)c([N+](=O)[O-])nn1C(C)C(=O)NCC1CCCO1 (stereo not given)	-2%	1%	/	i	-4%	0%
COc1ccc(/C=C2\Oc3cc(OCC(=O)N4CCC[C@H]4CO)ccc3C2=O)c(OC)c1	1%	23µM*	3%	i	-12%	?
CCCNC(=O)c1c(NC(=O)c2ccccc2F)sc2c1CCCCC2	2%	3%	5%	i	0%	-4%
O=C(Nc1cccc(Cl)c1N1CCCCC1)c1ccc2c(c1)OCCO2	5%	?	-15%	i	0%	21µM*
COc1ccc(Cn2c(=O)c3[nH]cnc3n(-c3ccccc3C)c2=O)cc1	-1%	3.7µM*	-13%	?	4%	5.2µM*
COc1ccc(NC(=S)NCc2ccc(F)cc2)cc1	?	-22%	/	?	-20%	?
COc1ccc(CCNC(=O)COC(=O)c2cc(S(=O)(=O)N3CCOCC3)ccc2C)cc1OC	8%	18µM*	2%	i	9%	?
COc1ccc(CCNC(=O)c2ccc(N(C)S(=O)(=O)c3ccc(C)cc3)cc2)cc1OC	-8%	21µM*	-29%	i	-15%	21µM*
CN(C)C(=O)c1ccc(NC(=O)c2cccc(S(=O)(=O)N3CCN(Cc4ccccc4)CC3)c2)cc1	-14%	15µM*	-15%	i	0%	18µM*
O=C(CSCc1ccc(Cl)cc1)Nc1ccc(S(=O)(=O)N2CCOCC2)cc1	-20%	?	-14%	i	3%	?
C[C@H]1CN([C@@H](C)CO)C(=O)Cc2cc(NS(=O)(=O)c3ccc(Cl)cc3)ccc2O[C@@H]1CN(C)C(=O)Nc1cccc2ccccc12	-24%	-22%	-6%	i	-1%	?
C(=NNc1ccc2ccccc2n1)c1ccccn1	?	1.6µM*	-78%	2µM*	-37%	1µM*
CC1=C(C(=O)NCc2cccc(Cl)c2)C2(CCCCCC2)OC1=O	-7%	?	/	/	-26%	1.8µM*
COc1ccc(S(=O)(=O)CCC(=O)NCCc2ccc(Cl)cc2)cc1	?	-21%	-9%	i	13µM*	-12%
COc1cccc(-c2cnc3cccnn23)c1	0%	?	71%	i	6%	?
CCc1nc2ccc(C(=O)Nc3cccc(OCC(=O)N(C)C)c3)cn2c1N(C)Cc1cc2ccccc2s1	?	16µM*	?	?	-64%	16µM*
COCc1nnc(NC(=O)C2CC(=O)N(c3ccc(C)c(Cl)c3)C2)s1 (stereo not given)	-1%	-17%	-7%	i	-1%	-21%
CC(C)(C)c1ccc(S(=O)(=O)N2CCCCC2)cc1	-21%	?	4%	i	7%	?
Cn1c(N)c(C(=O)COC(=O)c2ccc([N+](=O)[O-])o2)c(=O)n(C)c1=O	13µM*	18µM*	-17%	i	-43%	?
CCN(CC)S(=O)(=O)c1ccc2[nH]c(=O)cc(C(=O)Nc3ccccc3N3CCOCC3)c2c1	-3%	2%	1%	i	-1%	11%
O=C1CCc2cc(S(=O)(=O)NC(Cc3ccccc3)C(=O)N3CCN(c4ccccn4)CC3)ccc2N1 (stereo not given)	-4%	-20%	/	i	-1%	-8%
NC(=O)CC(NC(=O)c1ccccc1)c1ccc(N2CCc3ccccc3C2)c([N+](=O)[O-])c1 (stereo not given)	5%	?	-14%	i	4%	?
COC(=O)c1ccccc1NC(=O)CCC(=O)N1CC(C)Sc2ccccc21 (stereo not given)	?	16µM*	/	/	-16%	15µM*
CN(c1ncccc1CNc1nc(Nc2ccc3c(c2)CC(=O)N3)ncc1C(F)(F)F)S(C)(=O)=O	/	/	4.3µM*	/	/	/
CCOC(=O)[C@]12CCCC=C1N(Cc1ccc(Cl)cc1Cl)C(=O)[C@H](CC(=O)N1CCN(C(=O)c3ccco3)CC1)C2	/	?	0%	?	/	16µM*
SMILES	TGFb inhibitor	TDP1 cell CPT	ATXN2 expr inh	ATXN viability	HepG2 tox	TDP1 cell noCPT
COc1ccc(-c2nn(-c3ccccc3)cc2/C=N/Nc2ccc(Cl)c(C(=O)O)c2)cc1OC	1%	6%	/	i	3%	12%
NC(=O)C1CCCN(CC(=O)Nc2cc(S(=O)(=O)N3CCOCC3)ccc2N2CCCC2)C1 (stereo not given)	1%	-9%	/	?	12%	-13%
CCOCC(=O)Nc1cc(Cl)ccc1C	10%	8%	3%	i	18%	-16%
COc1cc(/C=N/Nc2ccc(F)cc2F)cc(OC)c1O	?	2.3µM*	0%	i	-28%	5.8µM*
CC(=O)N1c2ccc(S(=O)(=O)NCCC(=O)N(C)Cc3ccccc3)cc2CC1C (stereo not given)	-4%	?	8%	i	-2%	?
O=C(Nc1ccccc1)c1nc[nH]c1C(=O)NCCCCNC(=O)c1[nH]cnc1C(=O)Nc1ccccc1	-5%	6.5µM*	2%	i	-15%	12µM*
NC(=O)c1sc2cc(C(F)(F)F)cnc2c1-c1ccccc1	0%	7%	18%	i	-3%	-18%
COc1ccc(NC(=O)c2cc3n(n2)C(C(F)(F)F)CC(c2ccco2)N3)cc1 (stereo not given)	-1%	-22%	-7%	i	-32%	?
COC(=O)c1ccc(C)c(NC(=O)Cc2coc3cc(OC)ccc23)c1	-21%	-14%	3%	i	-10%	?
COC(=O)[C@]12CCCCC=C1N(Cc1cccc3ccccc13)C(=O)[C@H](CC(=O)NCC1CCCCC1)C2	/	?	-36%	?	/	18µM*
COc1ccc(NC(=O)CSc2c3c(nc4ccccc24)CCCC3)c(OC)c1	0%	21µM*	?	/	-51%	18µM*
N#CC1=C(Nc2ccccc2Cl)SC(c2ccncc2)NC1=O (stereo not given)	-14%	-20%	3%	i	4%	2%
Cc1cccc(N2CCN(C(=O)c3ccc4c(Cl)c5c(nc4c3)CCCC5)CC2C)c1 (stereo not given)	-18%	-25%	-9%	?	-2%	?
Oc1cc2c(cc1C(c1ccc(Cl)c(Cl)c1)N1CCCC1)OCO2 (stereo not given)	?	?	-33%	?	-39%	23µM*
CCCn1ncc(C(=O)N(C)C2CCCN(Cc3ccccc3F)C2)c1C (stereo not given)	-4%	-2%	0%	i	1%	3%
CC1=NOC(=O)/C1=C\c1ccc(-c2ccccc2Br)o1	?	6.5µM*	?	?	-109%	5.8µM*
Cc1ccc(-n2ccnc(NCc3cccs3)c2=O)cc1C	?	?	0%	i	0%	13µM*
